# Experimental data reported in the supplement of paper PMC10646978.
# ± gives the standard deviation.
# Key:
# Settings in all cases: modulator concentration 10 µM
# [1] = test system: RAW-Dual (murine macrophage reporter line); test: NF-kB reporter (SEAP) activity fold change vs agonist alone; higher = enhanced NF-kB activity
# Procedure, shortened: (§1)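 Overnight stimulation with a PRR agonist followed pre-incubation for 1 hour at 37 °C with compound at 10 μM final. This was done in RAW-Dual murine macrophage reporter cells seeded at 50 000 per well in 384-well plates. NF-κB (SEAP, QUANTI-Blue absorbance at 620 nm) and IRF (Lucia luciferase, QUANTI-Luc luminescence) were read from the supernatant. Each reporter's fold change relative to the mean agonist-only control on the same plate was averaged over replicate plates.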
# [2] = test system: RAW-Dual (murine macrophage reporter line); test: IRF reporter (Lucia luciferase) activity fold change vs agonist alone; higher = enhanced IRF activity
# Procedure, shortened: as §1
# [3] = test system: RAW-Dual (murine macrophage reporter line); test: viability score (confluency relative to resting cells, overnight) (fraction); higher = more viable, active = viable (0.7 or more)
# Procedure, shortened: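 RAW-Dual macrophages in 384-well plates were incubated overnight with compound, final concentration 10 μM. Confluency images from IncuCyte were processed in IncuCyte software into two masks covering all imaged wells. The viability score is each well's confluency relative to resting cells, and a compound met the cutoff when both masks exceeded 70% of resting cells.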
# [4] = agonist: CpG ODN 1826 0.5 ug/mL
SMILES,"NF-kB reporter [1, 4]",NF-kB reporter ([1]; agonist: LPS 0.1 ug/mL),NF-kB reporter ([1]; agonist: MPLA […]),IRF reporter ([2]; agonist: 3'3'-cGAMP 10 ug/mL),IRF reporter ([2]; agonist: LPS 0.1 ug/mL),IRF reporter ([2]; agonist: MPLA […]),viability score [3]
COc1ccc(CNC2CCCc3ccccc32)c(OC)c1C (stereo unspecified),0.166 ± 0.016,0.504 ± 0.058,1.09 ± 0.1,1.24 ± 0.04,1.21 ± 0.14,1.42 ± 0.29,0.192 (inactive)
Clc1ccc2nsnc2c1NC1=NCCN1 [Prestw-1182],1.14 ± 0.1,1.06 ± 0.085,0.958 ± 0.044,0.965 ± 0.044,0.93 ± 0.05,1.01 ± 0.13,0.995 (active)
C=CCN1CCCC1CNC(=O)c1cc2nn[nH]c2cc1OC.Cl (stereo unspecified),0.987 ± 0.2,1.05 ± 0.16,0.962 ± 0.14,0.917 ± 0.045,1.3 ± 0.31,0.93 ± 0.07,0.999 (active)
CCOc1cccc2sc(N(CCCN(C)C)C(=O)c3ccc(Cl)s3)nc12.Cl,0.938 ± 0.042,1.06 ± 0.19,0.898 ± 0.12,0.747 ± 0.093,0.989 ± 0.26,0.954 ± 0.38,0.917 (active)
COc1ccc(CCNCC(O)COc2cccc(C)c2)cc1OC.Cl (stereo unspecified),0.68 ± 0.16,1.15 ± 0.057,1.06 ± 0.099,0.824 ± 0.029,1.19 ± 0.14,1.43 ± 0.25,0.985 (active)
CNCCCC12CCC(c3ccccc31)c1ccccc12.Cl,0.507 ± 0.083,1.1 ± 0.24,1.32 ± 0.074,0.542 ± 0.038,1.36 ± 0.34,2.48 ± 0.34,0.29 (inactive)
CC(CS)C(=O)N1CCCC1C(=O)O (stereo unspecified),0.96 ± 0.096,0.932 ± 0.068,0.977 ± 0.18,0.973 ± 0.03,1.22 ± 0.12,1.33 ± 0.18,1.02 (active)
O=C(O)/C=C/c1ccc(Cn2ccnc2)cc1,0.812 ± 0.079,0.873 ± 0.05,1.07 ± 0.093,1.02 ± 0.062,1.16 ± 0.067,1.13 ± 0.12,1.01 (active)
O=C(O)c1nn(-c2ccccc2)c(=O)c2ccccc12,1.12 ± 0.13,1.1 ± 0.099,1.03 ± 0.027,0.955 ± 0.034,0.953 ± 0.086,0.953 ± 0.26,1 (active)
Cc1cc2c(s1)Nc1ccccc1N=C2N1CCN(C)CC1,0.278 ± 0.057,1.03 ± 0.36,0.929 ± 0.056,0.819 ± 0.049,1.16 ± 0.37,0.974 ± 0.075,1 (active)
CN(C)CCN(Cc1ccccc1)Cc1cc(Cl)cc(Cl)c1O,0.799 ± 0.063,0.918 ± 0.081,0.996 ± 0.086,0.947 ± 0.058,1.29 ± 0.074,1.32 ± 0.12,1.01 (active)
Cc1cc(C)c(NC(=O)c2ccc(Oc3nccs3)cc2)c(C)c1,0.893 ± 0.039,1.12 ± 0.098,1.22 ± 0.18,0.844 ± 0.048,0.939 ± 0.21,1.06 ± 0.42,1.01 (active)
Cc1ccccc1CNC(=O)CN(c1cccc(C(F)(F)F)c1)S(C)(=O)=O,1.11 ± 0.097,1.07 ± 0.11,1.03 ± 0.041,0.956 ± 0.095,1.11 ± 0.13,1.03 ± 0.24,1 (active)
